Structures are written as SMILES. Results filed as inconclusive are left out. Activity calls are given as the source filed them. Calls follow the shape of the dose curve; as a rule, active = well fitted cell-killing curve with a large enough effect; inconclusive = small, poorly fitted or top-dose-only effect, or effect the other way; inactive = no such curve, though single readings can be large or run the other way.
Potency is read from the fitted curve at half-maximal effect.

This assay in a line: Quantitative High-Throughput drug screen in 47 multiple myeloma cell lines against the NCATS MIPE library collection: KMM1_JCRB cell viability assay (AID 1918960). Also: nearly all actives have a fitted effect of over 30% in size.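 As to viability (% of DMSO): 100% = DMSO-treated cells and 0% = medium-only wells.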 To be noted: KMM1 myeloma viability, CellTiter-Glo ATP luminescence, 48 h; series mostly up to 45.8 µM; viability (% of DMSO): at the top concentration. The procedure, abridged: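 Here, 48 h treatment with MIPE 4.0 agents at 37 °C preceded an ATP luminescence read. Plating density was 500 cells per well.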
On the technique in general: In ATP-based viability assays light output follows the ATP content of the culture.
As to `c1ccc2c(CN3CCNCC3)cccc2c1`, the “viability (% of DMSO)” value is 92.6% (inactive).

As for `CSCC[C@@H](NC(=O)[C@@H](Cc1ccccc1)NC(=O)CNC(=O)CNC(=O)[C@@H](N)Cc1ccc(O)cc1)C(=O)O`, the “viability (% of DMSO)” value is 129% (inactive).

Regarding `COCC1(CO)C(=O)C2CCN1CC2` (stereo not drawn), the Potency is 20900 nM (active).

With `CCNC(=O)C[C@@H]1N=C(c2ccc(Cl)cc2)c2cc(OC)ccc2-n2c(C)nnc21`, the Potency was 235 nM (active).

In the case of `COc1cccc2c1[C@]13CCN(CC4CC4)[C@H](C2)[C@]1(OC)CCC(=O)C3`, the “viability (% of DMSO)” value was 97.9% (inactive).

For `CN1CCN(c2ccc([N+](=O)[O-])c3no[n+]([O-])c23)CC1`, the Potency was 20900 nM (active).

Regarding `O=C1C=CC[C@@H]2[C@H]3CCCN4CCC[C@@H](CN12)[C@@H]34`, the “viability (% of DMSO)” value is 111% (inactive).

Take `CCc1c(C(=O)C(N)=O)c2c(OCC(=O)O)cccc2n1Cc1ccccc1`: the “viability (% of DMSO)” value was 107% (inactive).

As for `Cc1ccccc1-n1c(Cn2ncc3c(N)ncnc32)nc2cccc(C)c2c1=O`, the Potency is 372 nM (active).

On to `CCOC(=O)c1cncn1[C@H](C)c1ccccc1`, for which the “viability (% of DMSO)” value was 82.1% (inactive).

On to `COc1ccc(C(=O)c2c(C)n(CCN3CCOCC3)c3cc(I)ccc23)cc1`, for which the Potency is 18700 nM (active).

Turning to `O=[N+]([O-])c1ncc[nH]1`, the “viability (% of DMSO)” value is 80.1% (inactive).

As to `CC1=C(O)C(=O)C=C2C1=CC=C1[C@@]2(C)CC[C@@]2(C)[C@@H]3C[C@](C)(C(=O)O)CC[C@]3(C)CC[C@]12C`, the Potency is 833 nM (active).

With `CC(C)N[C@@H]1CCn2c(=O)[nH]c3cccc(c32)[C@@H]1O`, the Potency is 743 nM (active).

As for `COc1ccc2c(c1)CN(C)CC2c1ccc(Cl)c(Cl)c1` (stereo not drawn), the Potency was 14800 nM (active).

Take `CC[C@@]1(O)C(=O)OCc2c1cc1n(c2=O)Cc2cc3ccccc3nc2-1`: the Potency was 105 nM (active).

In the case of `CC[C@@H]1[C@@H](C)O[C@@](O)([C@@H](C)[C@H](O)[C@H](C)[C@H]2OC(=O)C=CC=C[C@@H](C)[C@@H]([C@@H](C)[C@@H](O)[C@H](C)[C@@]3(O)C[C@H](O[C@H]4C[C@H](O)[C@H](O)[C@H](C)O4)[C@H](CC)[C@@H](C)O3)OC(=O)C=CC=C[C@@H]2C)C[C@H]1O[C@H]1C[C@H](O)[C@H](O)[C@H](C)O1`, the Potency is 469 nM (active).

Turning to `COc1ccc2c(c[n+](C)c3c4cc5c(cc4ccc23)OCO5)c1OC`, the Potency was 5900 nM (active).

For the compound `C[C@@H]1CC[C@@]2(OC1)O[C@H]1C[C@H]3[C@@H]4CC=C5C[C@@H](O[C@@H]6O[C@H](CO)[C@@H](O[C@@H]7O[C@@H](C)[C@H](O)[C@@H](O)[C@@H]7O)[C@H](O)[C@@H]6O[C@@H]6O[C@@H](C)[C@H](O)[C@@H](O)[C@@H]6O)CC[C@]5(C)[C@@H]4CC[C@]3(C)[C@@H]1[C@H]2C`, the Potency is 2640 nM (active).

For `C1=C2CCCN[C@H]2[C@@H]2C[C@H]1[C@@H]1CCCCN1C2`, the “viability (% of DMSO)” value is 90.5% (inactive).

With `Cc1c(C(=O)Nc2cccc(C(F)(F)F)c2)cc(-c2ccccc2)n1CCCN1CCOCC1`, the Potency was 14800 nM (active).

As for `COc1cc2cc(c1Cl)N(C)C(=O)C[C@H](OC(=O)C(C)C)[C@]1(C)O[C@H]1[C@H](C)[C@@H]1C[C@@](O)(NC(=O)O1)[C@H](OC)C=CC=C(C)C2`, the “viability (% of DMSO)” value was 29.7% (inactive).

As to `O=S(=O)(CC1CS1)c1ccc(Oc2ccccc2)cc1` (stereo not drawn), the Potency is 5900 nM (active).

In the case of `CCCC[N+]1(C)[C@H]2CC(OC(=O)[C@H](CO)c3ccccc3)C[C@H]1[C@H]1O[C@H]12` (stereo partly drawn), the “viability (% of DMSO)” value was 98.9% (inactive).

`O=c1[nH]c2ccc(Cl)cc2c(N[C@@H]2CN3CCC2CC3)c1-c1nc2ccccc2[nH]1`: the Potency was 46.9 nM (active).

On to `CCN1CCN(C(=O)Cc2ccc(Nc3ncc(F)c(Nc4ccc(C(=O)Nc5ccccc5Cl)cc4)n3)cc2)CC1`, for which the Potency is 2640 nM (active).

For `COc1ccc(CC2NCCc3cc(OC)c(OC)cc32)cc1OC` (stereo not drawn), the “viability (% of DMSO)” value was 80.8% (inactive).

Turning to `CCOP(=O)(OCC)C(C)NC(=O)N(CCCl)N=O` (stereo not drawn), the “viability (% of DMSO)” value was 105% (inactive).

For the compound `CCOC(=O)Nc1ccc(NCc2ccc(F)cc2)cc1N`, the Potency is 6620 nM (active).

As for `Cc1ccccc1-n1c(Cn2cnc3c(N)ncnc32)nc2cccc(C)c2c1=O`, the Potency was 372 nM (active).

For the compound `NC1=NC(=O)N2CC12` (stereo not drawn), the Potency was 11800 nM (active).

Take `CC(C)N(CCNC(=O)CN1CCCC1=O)C(C)C`: the “viability (% of DMSO)” value is 96.4% (inactive).

Regarding `CC(C)[C@]12O[C@@H]1[C@@H]1O[C@]13[C@]1(O[C@H]1C[C@@H]1C4=C(CC[C@@]13C)C(=O)OC4)[C@H]2O`, the “viability (% of DMSO)” value was 6.08% (inactive).

Regarding `CC(N[C@H]1C[C@H]1c1ccccc1)c1ccc2c(c1)OCCO2` (stereo partly drawn), the “viability (% of DMSO)” value was 112% (inactive).

On to `O=C(N[C@H]1CN2CCC1CC2)c1ccc(Cl)cc1`, for which the “viability (% of DMSO)” value was 68.5% (inactive).

For `CCCCCC[C@H]1C(=O)O[C@H](C)[C@H](NC(=O)c2cccc(NC=O)c2O)C(=O)O[C@@H](C)[C@@H]1OC(=O)CC(C)C`, the Potency is 418 nM (active).

For the compound `CN(C)[C@@H]1C(=O)C(C(N)=O)=C(O)[C@@]2(O)C(=O)C3=C(O)c4c(O)cccc4[C@@](C)(O)[C@H]3[C@H](O)[C@@H]12`, the “viability (% of DMSO)” value was 94.9% (inactive).

Turning to `CC(C)(O)C=CC(=O)[C@](C)(O)[C@H]1[C@H](O)C[C@]2(C)[C@@H]3CC=C4[C@@H](C=C(O)C(=O)C4(C)C)[C@]3(C)C(=O)C[C@@]12C`, the Potency is 59 nM (active).

(Values after PubChem BioAssay (NCATS).)
